# Most compounds without a hit are left out; they make up all but 12% or so of the library.
# TDP1 inh = qHTS Assay for Inhibitors of Tyrosyl-DNA Phosphodiesterase (TDP1) | recombinant TDP1, AlphaScreen DNA substrate cleavage | 0.28% of 350,000 active | Potency, µM (highest dose often 130 µM), inactives show top-dose activity change, negative = inhibition, usual class: inhibitors; further: on the % scale 0 is the no-effect control and ±100 the full control effect; nearly all actives have a fitted effect of over 40% in size
#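 Recombinant E. coli-expressed Tdp1 (1 nM) preincubated with compound 15 min at RT, then 5'-biotin/3'-phosphotyrosine-FITC DNA substrate (15 nM) added for 5 min. AlphaScreen beads (10 ug/ml) added, 10 min RT; tyrosine-FITC cleavage read as signal loss.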
# Sfp inh = qHTS Assay for Inhibitors of Bacillus subtilis Sfp phosphopantetheinyl transferase (PPTase); 3.5% of 310,000 active; 4'-phosphopantetheinyl transferase ffp (Bacillus subtilis), Q9F4F7; Biochemical Sfp PPTase activity, qHTS; Potency, µM, inactives show largest response in the series, negative = inhibition, actives largely listed as inhibitors; AID 1490, 2009;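 further: the enzyme is Sfp with the accession as filed and its product quenches rhodamine fluorescence; 0% = enzyme reaction without inhibitor and -100% = no enzyme wells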
#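 After 15 min at room temperature with compound, 15 nM Sfp received 5 uM rhodamine-CoA plus 12.5 uM BHQ-2-ybbR (50 mM Hepes pH 7.6, 10 mM MgCl2). Rate came from the fluorescence difference over 30 min, ex 525/em 598 nm.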
# BAZ2B inh = qHTS Assay for Inhibitors of BAZ2B | AlphaScreen BAZ2B-H3K14Ac peptide displacement | Potency, µM (top dose mostly 114 µM), for inactives: at the top dose activity change, negative = inhibition, usual class: inhibitors | AID 504333, 2011 | 4.4% of 360,000 active | Bromodomain adjacent to zinc finger domain protein 2B (Homo sapiens), Q9UIF8; further: on the % scale 0 is the no-effect control and ±100 the full control effect; nearly all actives have a fitted effect of over 60% in size
#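 Protein-peptide AlphaScreen: BAZ2B 50 nM, b-H3K14Ac 50 nM, 1x PBS pH 7.4 + 0.01% Tween-20. Preincubation 30 min RT; cpd 30 min RT (top 110 uM); beads 20 min RT, light-protected.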
# JMJD2A Tudor = qHTS Assay for Inhibitors of JMJD2A-Tudor Domain | 4.4% of 390,000 active | Potency, µM (top dose mostly 114 µM), without a hit: at the highest dose activity change, negative = inhibition, most hits filed as inhibitors | AID 504339, 2011 | Lysine-specific demethylase 4A (Homo sapiens), O75164 | AlphaScreen JMJD2A-Tudor / H3K4me3 peptide binding; further: on the % scale 0 is the no-effect control and ±100 the full control effect; nearly all actives have a fitted effect of over 50% in size
# G9a block = qHTS Assay for Inhibitors of Histone Lysine Methyltransferase G9a | Potency, µM (titrated, usually from 102 µM), inactives show at the highest dose activity, negative = inhibition, usual class: inhibitors | 8.8% of 350,000 active | G9a H3K9 monomethylation, AlphaScreen, 2 h; further: on the % scale 0 is the no-effect control and ±100 the full control effect; nearly all actives have a fitted effect of over 75% in size
# Target sequence (Q96KQ7 913-1193 limits assumed): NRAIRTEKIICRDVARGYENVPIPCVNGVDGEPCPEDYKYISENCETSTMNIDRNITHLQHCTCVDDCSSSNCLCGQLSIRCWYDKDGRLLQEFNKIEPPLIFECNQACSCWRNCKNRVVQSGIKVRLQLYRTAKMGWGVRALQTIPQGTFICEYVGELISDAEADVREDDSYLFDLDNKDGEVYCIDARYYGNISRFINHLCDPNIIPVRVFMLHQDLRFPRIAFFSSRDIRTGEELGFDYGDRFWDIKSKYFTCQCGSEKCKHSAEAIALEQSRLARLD
#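 Chemiluminescent proximity detection of H3K9 monomethylation, read after 10 min bead incubation in the dark. Reaction: 20 nM G9a, 500 nM biotin-H3K9 peptide, 20 uM SAM cofactor, 2 h, room temperature, following 15 min enzyme-compound preincubation.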
# HP1b binding inh = HTS for Inhibitors of HP1-beta Chromodomain Interactions with Methylated Histone Tails; AlphaScreen HP1-beta / biotin-H3K9me3 peptide binding; Potency, µM (doses to about 114 µM), for the others: at the top dose activity change, negative = inhibition, hits mostly inhibitors; 0.56% of 390,000 active; further: nearly all actives have a fitted effect of over 70% in size
# Target sequence (P83916 whole entry, looked up): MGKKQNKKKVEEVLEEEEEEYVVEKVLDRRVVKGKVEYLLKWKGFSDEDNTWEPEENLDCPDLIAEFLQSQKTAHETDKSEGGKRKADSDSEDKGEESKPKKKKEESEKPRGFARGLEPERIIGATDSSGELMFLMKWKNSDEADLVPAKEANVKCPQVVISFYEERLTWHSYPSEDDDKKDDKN
#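 AlphaScreen: HP1-beta (50 nM) preformed 30 min with biotin-H3(1-18)K9me3 peptide (50 nM) in PBS pH 7.4, 0.01% Tween-20. Compound added for 30 min at RT, then streptavidin donor/nickel chelate acceptor beads (10 ug/mL) for 30 min.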
# * marks the source's active call; other numbers are inactive results; ? = inconclusive; · = no result given; ! = not confirmed by another sample; [ ] = dose if it differs, or a comment. The call rests on the fitted dose curve; in most records, active means well fitted curve in the direction sought with a large enough effect; inconclusive means small, poorly fitted or top-dose-only effect, or another doubt; inactive means no such curve, though single readings can be large; an effect the other way counts as inactive or inconclusive. Potency means the concentration at half of the fitted maximal effect.
SMILES,TDP1 inh,Sfp inh,BAZ2B inh,JMJD2A Tudor,G9a block,HP1b binding inh
CC1CN(c2ccc(NC(=S)Nc3ccc(N4CC(C)OC(C)C4)cc3)cc2)CC(C)O1 (centres undefined),5.2%,-13.5%,-33.1%,-19.2%,44.7µM*,31.1%
COc1ccc(C(=O)NCC(=O)NCC(=O)OCC(=O)C(C)(C)C)cc1,0.6%,3.0%,0.0%,3.6%,5.7%[59 µM],24.2%
COc1ccc(N2CCN(c3csc4ccccc4c3=O)CC2)cc1,8.9%,·,39.8µM*,39.8µM*,?,-4.5%[57 µM]
COc1cc(/C=N/n2c(-c3cc(C)[nH]n3)n[nH]c2=S)ccc1O,·,50.1µM*,-26.8%,?,3.98µM*,46.7%
CCC(C)(C)C1CCC2(CC1)NC(=O)N(CC(=O)N1CCN(S(=O)(=O)c3cc(C)ccc3C)CC1)C2=O (centres undefined),1.1%,19.6%,7.9%,-19.0%,5.9%,3.7%
Cc1cc(C)n2c(SCC(=O)Nc3ccc(F)cc3F)nnc2n1,0.0%,1.3%,-12.6%,89.1µM*,?,-4.8%
Cc1nc2sccn2c(=O)c1CCN1CCC(=C(c2ccc(F)cc2)c2ccc(F)cc2)CC1,2.7%,56.2µM*!,?,?,1.4%[59 µM],-1.3%
N#Cc1c(NCCO)nc(NCc2ccccc2)c2c1CCN(Cc1ccccc1)C2,10.8%,-21.2%,44.7µM*,?,?,-19.5%
N#Cc1ccccc1Sc1ccccc1C(=O)Nc1ccc2ccccc2c1,5.3%,16.6%,-25.4%,-7.5%,7.1%[59 µM],31.5%
C[C@@H](NC(=O)[C@@H]1Cc2ccccc2CN1)C(=O)NC1CCCCC1,4.0%,13.6%,-20.2%,-9.0%,?,19.6%
COC/C=C/c1cc(F)c(S(=O)(=O)N2CCN(S(=O)(=O)c3ccc4c(c3)OCCO4)CC2)cc1F,0.4%,·,·,-13.0%,·,·
CCc1ccc(NC(=O)CSC2=Nc3ccccc3C3=NC(CC(=O)NCc4ccccc4)C(=O)N23)cc1 (centres undefined),1.5%,·,?,-28.7%,3.9%[59 µM],13.4%
O=C(Cn1c(-c2cccs2)cc2cc(Cl)ccc21)N1CCCCC1,3.7%,·,6.0%,-5.6%,-4.3%[59 µM],15.4%
NNC(=O)CCn1nnc2ccccc21,2.6%,-10.4%,-16.7%,3.6%,·,22.8%
O=C(CCS(=O)(=O)c1cccc2nonc12)Nc1ccc(F)cc1F,5.3%,·,2.5%,-11.8%,2.8%[59 µM],26.2%[57 µM]
CCN(CC)CCNS(=O)(=O)c1ccc(OC)c(Br)c1,2.8%,6.8%,8.0%,56.2µM*,3.98µM*,28.1%
COc1cc(S(=O)(=O)Nc2ccc(C(=O)NCC(=O)O)cc2)ccc1NC(C)=O,3.5%,-11.8%,-13.2%,2.8%,50.1µM*,29.1%
COc1ccc(/C(=N\Nc2ccccc2C(=O)O)c2ccccc2)cc1,5.3%,2.1%,-33.6%,?,35.5µM*,-2.9%
S=C(c1ccc(-c2ccc(Cl)cc2)o1)N1CCCCC1,7.2%,20µM*,28.2µM*,22.4µM*,12.6µM*,?
CCOC(=O)Cc1csc(NC(=O)c2ccc(Br)cc2)n1,·,16.2%,?,1.7%,·,25.7%
CCOc1cc(/C=C2\SC(=S)N(Nc3ccccc3)C2=O)ccc1O,10.3%,?,20µM*,0.0%[11.4 µM],?,50.1µM*
CC(=O)c1cccc(N(CC(=O)Nc2ccccc2C(=O)N2CCCC2)S(C)(=O)=O)c1,3.4%[56.1 µM],9.4%,-15.5%,-8.0%,2.5%,26.3%
Cc1cc(C)n2c(SCC(=O)Nc3ccc(F)cc3)nnc2n1,2.5%,15.8µM*,-2.1%,-2.4%,11.2µM*,?
CCOCCCNC(=O)c1[nH]c2cc(C)ccc2c1Sc1ccc(Cl)cc1,14.3%,·,-36.2%,?,?,-1.9%
COCCN1CCN(C(=O)c2cc(COc3cc(C)ccc3C)on2)CC1,2.6%,9.5%,-37.8%,-16.7%,20.8%,25.3%
SMILES,TDP1 inh,Sfp inh,BAZ2B inh,JMJD2A Tudor,G9a block,HP1b binding inh
FC(F)(F)c1cccc(NCc2n[nH]c(=S)n2C2CCCCC2)c1,1.2%,21.9%,?,?,28.2µM*,31.9%
CC(=O)N1Cc2[nH]c3ccccc3c2CC1C(=O)O (centres undefined),·,-5.0%,?,-1.4%,·,29.8%
Cc1ccc(CNC(=O)CSc2c3c(nc4ccc(Cl)cc24)CCCC3)o1,3.6%,35.5µM*,-4.9%,-6.7%,-24.8%[59 µM],35.8%
C=CCc1cc(F)c(S(=O)(=O)N2CCN(S(=O)(=O)c3ccc4c(c3)OCCO4)CC2)cc1F,-0.5%,·,·,-9.6%,·,·
O=C(NCc1n[nH]c(=S)n1Cc1ccccc1)c1ccccc1,4.8%,-13.0%,-12.1%,?,35.3%,7.6%
O=C(O)c1ccc2c(c1)-c1nc3ccccc3n1C2=O,-2.2%,?,?,17.8µM*,39.8µM*,3.5%
CCN1CCN(Cc2ccc(NC(=O)c3ccc(C)c(NC(=O)c4ccno4)c3)cc2C(F)(F)F)CC1,3.5%,15.4%,-15.3%,-20.1%,-46.0%[59 µM],37.4%
C=C1CCN(C(Cc2ccccc2)C(=O)O)S(=O)(=O)c2ccccc21 (centres undefined),-3.8%,18.9%,·,0.7%,·,35.4%
C=CCN(C(=O)c1csnn1)C(C(=O)NC1CCCC1)c1cccs1 (centres undefined),·,4.2%,-3.8%,-7.7%,8.9%,2.4%
CCCCN1CC(c2nc3ccccc3n2CCCCOc2c(C)cccc2C)CC1=O (centres undefined),2.9%,·,0.5%,-3.0%,?,32.5%
CC(C)=C1C2CCC1C1C(=O)N(c3ccc4c(c3)OCO4)C(=O)C21 (centres undefined),-0.6%,4.4%,0.1%,-2.1%,-6.9%[59 µM],27.0%
CCN(CC)S(=O)(=O)c1cccc(-c2n[nH]c(=S)n2CC(C)C)c1,2.7%,-29.6%,4.9%,10µM*,3.16µM*,8.2%
C[N+]1(C)CCC(=C2c3ccccc3CC(=O)c3sccc32)CC1,-3.8%,5.7%,7.08µM*,-22.4%,6.31µM*,20.7%
COc1ccc(C(=O)CCNc2ccc(F)cc2)cc1,·,5.6%,-2.8%,-14.2%,20.1%,-0.3%
CCOC(=O)C1CCCN(C(=O)COC(=O)C2=COCCO2)C1 (centres undefined),3.1%,-2.8%,?,50.1µM*,50.1µM*,-3.3%
CCc1ccc(NC(=O)CCn2cnc3ccccc3c2=O)cc1,-14.3%,·,-28.5%,79.4µM*,-30.3%[59 µM],-9.4%[57 µM]
COc1cccc(C(=O)NC(=S)Nc2ccccc2N2CCCC2)c1,10.8%,25.1µM*,28.2µM*,?,2.8%[12.7 µM],22.4µM*
CCc1ccccc1NC(=O)CSc1nc2ccccc2nc1Cc1cccc(OC)c1,0.0%,·,-1.7%,-4.5%,10.6%[59 µM],31.3%[57 µM]
CCSc1nsc(SCC)c1C(N)=O,-1.0%,-2.0%,7.2%,-8.1%,?,40.4%

# Source: PubChem
